# uPA generation – qHTS for Inhibitors of Cell Surface uPA Generation. 0.31% of 330,000 active. cell surface uPA generation assay, qHTS. Potency, µM (doses to about 38.3 µM), for inactives: at the highest dose activity change, negative = inhibition, most hits filed as inhibitors; active = well fitted inhibition curve with a large enough effect; inconclusive = small, poorly fitted or top-dose-only effect; inactive = no such curve, though single readings can be large or run the other way; tested in mouse RAW 264.7 cells; also: potency is read from the fitted curve at half-maximal effect; % is scaled to controls: 0 for no effect and ±100 for the full control effect; nearly all actives have a fitted effect of over 55% in size
# Giardia kill – Small Molecules that selectively kill Giardia lamblia: qHTS | AID 540267, 2011 | activity change, % at 7.66 µM, hits read low | 0.15% of 340,000 active | Giardia lamblia trophozoite viability; in the data active = activity change below about -80%; inconclusive = between about -30% and that limit;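 also: parasites exposed to compound for two days anaerobically before the ATP read; % is scaled to controls: 0 for no effect and ±100 for the full control effect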
#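 Giardia trophozoites, 100 cells per well, were exposed to compounds for 48 hrs at 37 deg C under anaerobic conditions; viability was then read as ATP content by bioluminescence after 15-30 min at room temperature.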
# miR-21 act – qHTS Assay for Modulators of miRNAs and/orActivators of miR-21 | AID 2288, 2010 | HeLa miR-21 FLuc reporter, luciferase, 48 h | Potency, µM (series often up to 38.3 µM), without a hit: top-dose activity change, positive = activation, actives largely listed as activators | 340,000 tested, under 10 active;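 also: % of control where 0% means no effect; miR-21 action dims this reporter so a rising signal means less miR-21 action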
#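 Luminescence from a firefly luciferase reporter carrying a miR-21 binding site downstream, stably expressed under a CMV promoter in HeLa cells that make miR-21 endogenously, reports miRNA modulation after 48 h compound exposure up to approximately 40uM final.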
# B2AR arrestin – qHTS assay of beta-arrestin-biased ligands of beta2-adrenergic receptor; Beta-2 adrenergic receptor (Homo sapiens), P07550; beta-arrestin recruitment to beta2AR, cell-based reporter; Potency, µM (titrated, usually from 46.1 µM), without a hit: at the top dose activation, hits mostly activators; 0.02% of 330,000 active; AID 492947, 2010;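 also: potency is read from the fitted curve at half-maximal effect; 0% = DMSO controls and full agonism = EC100 isoproterenol or metaproterenol; nearly all actives have a fitted effect of over 65% in size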
# Target sequence (P07550 whole entry, looked up): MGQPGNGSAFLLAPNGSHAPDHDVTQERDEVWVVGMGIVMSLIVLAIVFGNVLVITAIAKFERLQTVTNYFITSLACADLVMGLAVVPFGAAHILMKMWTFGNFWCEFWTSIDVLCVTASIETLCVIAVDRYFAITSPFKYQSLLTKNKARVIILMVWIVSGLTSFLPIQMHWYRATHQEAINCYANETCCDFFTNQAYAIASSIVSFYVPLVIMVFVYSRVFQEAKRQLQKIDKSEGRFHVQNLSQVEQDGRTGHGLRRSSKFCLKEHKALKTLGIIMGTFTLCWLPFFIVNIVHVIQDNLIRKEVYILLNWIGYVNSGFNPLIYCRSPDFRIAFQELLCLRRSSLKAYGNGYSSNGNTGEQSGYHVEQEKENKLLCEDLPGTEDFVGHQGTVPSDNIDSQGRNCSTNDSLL
# Coupling enz – qHTS Assay for Inhibitors of Fructose-1,6-bisphosphate Aldolase from Giardia Lamblia: Coupling assay counterscreen; AID 2472, 2010; 0.67% of 290,000 active; activity change, negative = inhibition, % at 58.2 µM, hits read low; coupling enzyme system counterscreen, AmpLite Red fluorescence; in the data active = activity change below about -30%; also: % is scaled to controls: 0 for no effect and ±100 for the full control effect
#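 Final compound at 57.5 uM, incubated 10 min at RT with coupling enzyme reagent (glyceraldehyde-3-phosphate), then 20 min with substrate and AmpLite Red detection. Fluorescence read at 525/598 nm; tests interference with the coupling assay, not aldolase inhibition.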
# GALK inhibitor – qHTS Assay for Inhibitors of Human Galactokinase (GALK); Potency, µM (titrated, usually from 57.5 µM), for inactives: at the highest dose activity change, negative = inhibition, usual class: inhibitors; P51570; 0.007% of 270,000 active; Purified GALK, Kinase-Glo residual ATP luminescence; also: potency is read from the fitted curve at half-maximal effect; % is scaled to controls: 0 for no effect and ±100 for the full control effect
#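 The enzyme phosphorylates galactose (100 uM) using ATP (35 uM); inhibition is detected as higher residual ATP, quantified by bioluminescence after 1 h reaction at room temperature, pH 8.0.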
# * = called active by the depositor; ? = inconclusive; . = not tested or not shown; ! = not confirmed by another sample. Shown are actives, neighbours in structure and some others; about 0.92% of the full set was active somewhere. Unless noted, calls follow the shape of the dose curve; as a rule, active = well fitted curve in the direction sought with a large enough effect; inconclusive = small, poorly fitted or top-dose-only effect, or another doubt; inactive = no such curve, though single readings can be large; an effect the other way counts as inactive or inconclusive.
SMILES,uPA generation,Giardia kill,miR-21 act,B2AR arrestin,Coupling enz,GALK inhibitor
O=C(Nc1ccc(S(=O)(=O)NC2=NCCCCC2)cc1)c1ccc([N+](=O)[O-])s1,10µM*,-13,.,0%,.,.
C=CCn1c(-c2ccc(Cl)cc2)c[nH]c1=S,-1%,8,15%,20µM*,2,8%
O=C(NC1CCCCC1)c1n[nH]c2c1CCCCC2,3.2µM*,?,.,0%,.,.
COc1cccc(/C=C/C(=O)OCC(=O)N2c3ccccc3CC2C)c1OC (stereo unspecified),1%,-13,.,0%,.,.
CC(C)C(NS(=O)(=O)c1ccc2c(c1)oc(=O)n2C)C(=O)NCCc1ccccc1 (stereo unspecified),.,.,3%,.,.,.
COc1ccc(-c2ccc(-c3nnc(-c4cc(OC)ccc4OC)o3)cc2)cc1,-1%,4,-2%,0%,0,2%
Cc1ccc(-c2c(C(=O)N/N=C/c3cccc(Cl)c3)nnn2-c2nonc2N)cc1,6%,-11,-5%,0%,-36*,5%
O=[N+]([O-])c1ccc(CN2CCN(c3ccc(F)cc3)CC2)o1,-24%,?,-2%,-1%,-1,-1%
C/C(=N\N1C(=O)c2ccccc2NC1c1ccco1)c1ccccc1O (stereo unspecified),7.9µM*,0,5%,1%,-4,3%
CCOc1ccc(CNC(=O)Cn2ccc3cc(S(=O)(=O)N4CCCC4)ccc32)cc1,-2%,-6,6%,0%,2,8%
Cc1ccc(C)c(-c2nnc(NC(=O)c3ccc([N+](=O)[O-])o3)o2)c1,-15%,-85*,.,0%,.,.
CCCN(c1ccc(C(C)C)cc1)S(=O)(=O)c1ccc2c(c1)CCN2C(=O)CC,.,.,-4%,.,.,.
COc1ccccc1NC(=O)c1nc(S(=O)(=O)Cc2ccccc2)ncc1Cl,-5%,-16,?,0%,.,-2%
Cc1ccc(-c2cc(=O)c3cc(F)ccc3[nH]2)cc1,?,-8,-16%,0%,1,.
CCCN1C(=O)C(=O)c2cc(Cl)ccc21,5.6µM*,3,.,0%,.,.
Cc1nc2nc(SCc3c(F)cccc3Cl)nn2c(C)c1Cc1ccccc1,.,.,-56%,.,.,.
CC(C)OCCCn1c(=S)[nH]c2ccc(N3CCOCC3)cc2c1=O,.,8,4%,0%,-44*,2%
CNC(=S)N/N=C(\C)c1ccc(Cl)s1,-5%,-2,-6%,18µM*,2,-1%
C=CCCCCCCCCCBr,.,.,.,.,1,.
COC(=O)CC1Oc2cc3oc4c(c3cc2O1)C(=O)CC(C)(C)C4 (stereo unspecified),.,.,.,.,8,.
CN(C)c1ccc(CNC(=O)c2cc3ccccn3n2)cc1,.,.,-40%,.,.,.
Cc1ccc(C2C(C#N)=C(N)SC(N)=C2C#N)cc1,-1%,5,-12%,0%,-16,-8%
COc1ccc(NC(=O)c2ccc([N+](=O)[O-])o2)cc1,-10%,-95*,-3%,0%,-3,-1%
Cc1cccc(N2CCN(C(=S)Nc3ccc4nc(N5CCN(C)CC5)cc(C)c4c3)CC2)c1C,2%,-82*,-1%,0%,3,0%
CCN(C(=O)CSc1nc2ccccc2nc1Cc1cccc(OC)c1)c1cccc(C)c1,.,.,-8%,.,.,.
SMILES,uPA generation,Giardia kill,miR-21 act,B2AR arrestin,Coupling enz,GALK inhibitor
Cc1ccccc1-c1cc2c(nn1)-c1ccccc1C2=O,-11%,-18,-24%,0%,-39*,5%
COc1ccc(-c2cn3c(n2)sc2cc(C(=O)NCc4ccccc4)ccc23)cc1,.,.,-2%,.,.,.
O=C(N/N=C\c1ccc(Cl)s1)C1COc2ccccc2O1 (stereo unspecified),?,8,15%,-1%,-1,7%
COc1cc(CNc2ccc(O)cc2)cc(Br)c1OCc1ccccc1,?,-13,1%,?,-41*,-4%
CSc1nnc(-c2ccco2)c(-c2ccco2)n1,-7%,6,1%,-1%,-34*,-3%
COc1ccc(C(=O)c2c(C(F)(F)F)oc3c2C(=O)c2ccccc2C3=O)cc1OC,-22%,15,7%,0%,-55*,1%
S=c1[nH]c2cc3ccccc3cc2[nH]1,0%,17,-49%,0%,-53*!,5%
CCCCn1c(NS(=O)(=O)c2ccccc2)c(S(=O)(=O)c2ccc(C)cc2)c2nc3ccccc3nc21,7%,-16,2%,-1%,-32*,-14%
Cc1ccc(N=Cc2c(O)ccc3ccccc23)cc1F,2%,-11,-3%,0%,-47*,.
O=C(c1ccc2nc(-c3ccco3)c(-c3ccco3)nc2c1)N1CCN(c2ccccc2)CC1,.,-2,8%,0%,-40*,1%
CC(=O)N(O)C/C=C/c1cccc(Oc2ccccc2)c1,.,.,.,.,0,.
CCOc1ccccc1CNc1ccc(O)cc1,3%,-7,17%,14%,-39*,0%
CSc1cccc(NC(=O)C2CCCN(S(=O)(=O)c3ccc4c(c3)CCCN4C(C)=O)C2)c1 (stereo unspecified),.,.,23%,.,.,.
CCc1ccc(NC(=O)c2ccc(Cn3nc(N4CCN(c5ccccc5)CC4)ccc3=O)o2)cc1,.,.,15%,.,.,.
O=S(=O)(/N=C/c1c(O)ccc2ccccc12)c1ccccc1,-6%,-10,-5%,0%,-36*,-3%
CCOC(=O)c1sc(/N=C/c2c(O)ccc3ccccc23)cc1C,-9%,4,-13%,-1%,-34*,1%
CC1(C)Cc2nc3sc4c(SCC(=O)O)ncnc4c3cc2CO1,2.2µM*,?,?,0%,9,0%
COc1cccc(C(=O)N2CCN(c3ccc(N4CCOCC4)nn3)CC2)c1,-1%,22,.,0%,.,.
CC(C)c1ccc(NC(=O)C2CCCN(S(=O)(=O)c3ccc4[nH]c(=O)ccc4c3)C2)cc1 (stereo unspecified),.,.,-7%,.,.,.
O=c1[nH]c2ccccc2nc1N1CCOCC1,-4%,17,-4%,-1%,4,3%
O=c1cc(-c2ccccc2)[nH]c2cc(Cl)ccc12,0.045µM*,?,23%,0%,0,.
N#Cc1ccsc1NC(=O)CN1CCCCCC1,7%,-6,-6%,0%,1,2%
CC1(OC(=O)C2CCCC2)C(=O)C=C2C=C(c3ccsc3)N(c3ccc(CO)cc3)C=C2C1=O (stereo unspecified),.,.,.,.,-1,.
